CD40 NFkB inh: CD40 pathway inhibition in BL2 cells. 83,000 tested, 0.94% active. AID 1053188. inhibition, % at 10 µM. BL2 NF-kB luciferase reporter, CD40L-induced, 4 h;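 active = mean inhibition of at least 50% with a set share of replicates also reaching that level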
Each line names hits and unclear results; the compound was inactive in the other large screens; ! = a repeat was not active; [ ] = remark or other dose. Shown is part of a subset that was picked to be rich in hits.

CCCNC(=O)[C@@H]1[C@@H](CO)[C@@H]2Cn3c(ccc(-c4ccc(OC)cc4)c3=O)[C@H]1N2CC	none
CO[C@@H]1CN(C)C(=O)c2ccc(NC(=O)C3CCCC3)cc2OC[C@@H](C)N(C(=O)Nc2ccc(C(F)(F)F)cc2)C[C@H]1C	none
O=C(Nc1ccc2c(c1)[C@H]1C[C@H](CC(=O)N3CCOCC3)O[C@@H](CO)[C@H]1O2)Nc1ccccc1F	none
COC(=O)C[C@@H]1CC[C@H]2[C@H](COc3ccc(NS(=O)(=O)c4ccc(C)cc4)cc3C(=O)N2C)O1	none
CO[C@H]1CN(C)C(=O)c2cc(NC(=O)C3CCCCC3)ccc2OC[C@@H](C)N(C(=O)c2ccccc2)C[C@@H]1C	none
O=C(C[C@H]1CC[C@H]2[C@@H](COC[C@H](O)CN2Cc2nccs2)O1)NCc1ccccc1Cl	none
N#C[C@H]1[C@@H](c2ccc(C#Cc3ccccc3F)cc2)[C@@H](CO)N1C(=O)C1CCOCC1	none
CCOC(=O)C1=C(C)NC(C)=C(C(=O)OC)C1c1cccc([N+](=O)[O-])c1 (centres undefined)	none
CCCn1c(C)cc(C(=O)CN2C(=O)c3ccccc3S2(=O)=O)c1C	CD40 NFkB inh 53
C[C@H](CO)N1C[C@H](C)[C@@H](CN(C)C(=O)Nc2ccccc2)OCCCC[C@H](C)Oc2ccc(NC(=O)Nc3ccc4c(c3)OCO4)cc2C1=O	none
COc1ccccc1CNC(=O)C[C@H]1C[C@@H]2c3cc(NS(=O)(=O)c4ccc(F)cc4)ccc3O[C@@H]2[C@@H](CO)O1	none
COc1ccc(S(=O)(=O)Nc2ccc3c(c2)CC(=O)N([C@H](C)CO)C[C@H](C)[C@H](CN(C)C(=O)Nc2c(C)noc2C)O3)cc1	none
C[C@@H]1CN([C@@H](C)CO)C(=O)c2c(c3ccccc3n2C)-c2ccccc2CO[C@@H]1CN(C)Cc1ccccc1C(F)(F)F	CD40 NFkB inh 62[25 µM]
C/C=C/c1ccc([C@@H]2[C@@H](CO)N(C(=O)CC)[C@@H]2CNC(=O)CC2CC2)cc1	none
CC(=NNc1nc2ccccc2o1)c1ncccn1	CD40 NFkB inh 80
C[C@H]1CN([C@@H](C)CO)C(=O)c2c(c3ccccc3n2C)-c2ccccc2CO[C@@H]1CN(C)C(=O)Nc1ccccc1	none
C[C@H]1CN([C@@H](C)CO)C(=O)c2ccccc2-c2ccccc2CO[C@@H]1CN(C)Cc1ccc(C(F)(F)F)cc1	none
CCOc1ccc(-n2ccnc(SCC(=O)NCCc3ccccc3)c2=O)cc1	none
C[C@@H]1CN([C@@H](C)CO)C(=O)c2c(c3ccccc3n2C)-c2ccccc2CO[C@H]1CN(C)Cc1cccc2c1OCCCO2	none
Cc1cc(C(N)=O)c2ccccc2n1	none
Cc1noc(C)c1S(=O)(=O)Nc1ccc2c(c1)CC(=O)N([C@@H](C)CO)C[C@@H](C)[C@@H](CN(C)Cc1ccc(Cl)c(Cl)c1)O2	none
COc1ccccc1NC(=O)N(C)C[C@H]1OCc2ccccc2-c2ccccc2C(=O)N([C@@H](C)CO)C[C@H]1C	none
C[C@@H]1CN([C@@H](C)CO)C(=O)c2c(c3ccccc3n2C)-c2ccccc2CO[C@H]1CN(C)C(=O)c1cc(Cl)cc(Cl)c1	none
O=C(Nc1cccc(S(=O)(=O)N2CCCCC2)c1)c1cccs1	none
C[C@@H]1CN([C@@H](C)CO)C(=O)Cc2cc(NS(=O)(=O)c3ccc(Cl)cc3)ccc2O[C@H]1CN(C)Cc1ccc(Cl)c(Cl)c1	CD40 NFkB inh 65
COc1cccc(-c2ccc3c(c2)[C@@H]2[C@@H](CCN2S(=O)(=O)C2=NC(C)C=N2)[C@H](CO)N3C)c1 (some centres undefined)	none
CN1C(=O)c2cc(NS(C)(=O)=O)ccc2OC[C@H]2O[C@H](CC(=O)NCc3ccccc3)CC[C@@H]21	none
C=C1C(=O)OC2C=C(CO)CCC=C(CO)CC(OC(=O)C(C)C)C12 (centres undefined)	CD40 NFkB inh 87
COc1ccc(NC(=O)N(C)C[C@@H]2OCc3ccccc3-c3ccccc3C(=O)N([C@H](C)CO)C[C@H]2C)cc1	none
Cc1ccc(S(=O)(=O)N2C[C@@H]3N[C@H](C2)C3c2ccc(-c3ccncc3)cc2)cc1 (some centres undefined)	none
COc1cc2c(cc1OC)C(=O)CCS2	none
C[C@@H]1CN([C@@H](C)CO)C(=O)c2cc(NC(=O)Cc3cn(C)c4ccccc34)ccc2O[C@@H]1CN(C)Cc1ccc2c(c1)OCO2	none
N#C/C(=C(\N)Sc1ccc(N)cc1)c1ccccc1C(F)(F)F	none
C[n+]1c2n(c3ccccc31)N=C(c1ccc(-c3ccccc3)cc1)CS2	CD40 NFkB inh 70
C[C@@H]1CN([C@@H](C)CO)C(=O)c2c(c3ccccc3n2C)-c2ccccc2CO[C@@H]1CN(C)Cc1ccc(O)cc1	none
CN(C)CC(=O)N[C@H]1CC[C@H](CCn2cc(C3CCCC3)nn2)O[C@@H]1CO	none
CC(NCC(O)CP(=O)(O)CC1CCCCC1)c1ccc(Cl)c(Cl)c1 (centres undefined)	none
C[C@@H]1CN([C@@H](C)CO)C(=O)c2ccccc2-c2ccccc2CO[C@@H]1CN(C)C(=O)Nc1ccccc1C(F)(F)F	none
N#Cc1ccc(-c2ccc3c(c2)[C@H]2[C@H](CCN2C(=O)C2CC2)[C@@H](CO)N3)cc1	CD40 NFkB inh 68
Cc1cc(-c2nnc3n2N=C(c2ccc(-c4ccccc4)cc2)CS3)n[nH]1	none
CCCN(C)C[C@H]1OCc2cnnn2CCCC(=O)N([C@H](C)CO)C[C@H]1C	none
CC1=C(C#N)c2nc(N)c(C#N)c(C)c2/C1=C\c1ccccc1	CD40 NFkB inh 49
O=C(NCCc1ccncc1)[C@@H]1N[C@@H]2c3ccc(/C=C/c4ccccc4)c(=O)n3C[C@@H]2[C@H]1CO	none
CCOC(=O)c1c(SCCN2CCCC2)n(-c2ccccc2)c(=S)n(-c2ccccc2)c1=O	CD40 NFkB inh 51
COc1ccc(C#Cc2ccc([C@@H]3[C@@H](CO)N4CCCCN(C)C[C@H]34)cc2)cc1	none
C[C@@H]1CN([C@@H](C)CO)C(=O)c2cccc(NC(=O)c3ccncc3)c2O[C@@H]1CN(C)S(=O)(=O)c1ccccc1	none
O=C(/C=C/Sc1ccccc1)c1ccccc1	none
CCn1c(-c2ccccc2)c(C(=O)CCl)c2ccccc21	none
CC(=NNC(=S)N1CC2CCC(CC2)C1)c1cccc(C)n1	none
COc1cc2cc(C(=O)Nc3ccc4c(c3)OCCO4)[nH]c2cc1OC	CD40 NFkB inh 60
O=C(Nc1ccc2c(c1)CCC2)c1cccs1	none
O=C(C[C@@H]1CC[C@H]2NC[C@H](O)COC[C@@H]2O1)Nc1nccs1	none
CN(C)C(=O)C[C@@H]1CC[C@H]2[C@H](COc3ccc(NC(=O)C4CCC4)cc3C(=O)N2C)O1	none
C[C@@H]1CN([C@H](C)CO)C(=O)Cc2cc(NC(=O)Cc3cn(C)c4ccccc34)ccc2O[C@H]1CN(C)Cc1ccc(C(F)(F)F)cc1	CD40 NFkB inh 71.9[25 µM]
COc1cc(C(=O)CCN2CCC(c3ccccc3)C2)cc(OC)c1OC (centres undefined)	CD40 NFkB inh 44.7
COc1cccc(NC(=O)N(C)C[C@@H]2OCc3ccccc3-c3ccccc3C(=O)N([C@@H](C)CO)C[C@@H]2C)c1	none
COc1ccc(C(=O)COC(=O)c2cccs2)cc1	CD40 NFkB inh 81
Cc1ccc(NC(=O)c2ccc3c(c2)NC(=O)CS3)nc1	none
C[C@@H]1CN([C@@H](C)CO)C(=O)c2c(c3ccccc3n2C)-c2ccccc2CO[C@H]1CN(C)Cc1ccccc1	CD40 NFkB inh 49
CNC[C@H]1Oc2c(NC(=O)Nc3cccc4ccccc34)cccc2C(=O)N([C@@H](C)CO)C[C@H]1C	none
O=C1C=CC(=O)N1c1cccc2cccnc12	CD40 NFkB inh 49.9
COc1ccccc1NC(=O)N1[C@@H]2CNC[C@H]1C2c1ccc(-c2ccccc2OC)cc1 (some centres undefined)	none
C[C@H](CO)N1C[C@H](C)[C@@H](CN(C)C(=O)Nc2cccc3ccccc23)Oc2ccc(N(C)C)cc2C1=O	none
C[C@]12CC[C@H](O)CC1=CCC1C2CC[C@@]2(C)C1CC[C@@H]2NC(=O)[C@@H](N)Cc1ccccc1 (some centres undefined)	none
COc1ccc(S(=O)(=O)N(C)C[C@H]2OCCCC[C@@H](C)Oc3ccc(NS(=O)(=O)c4ccc(Cl)cc4)cc3C(=O)N([C@@H](C)CO)C[C@H]2C)cc1	none
O=C(CN1CCOCC1)N[C@@H]1CC[C@@H](CCNC(=O)C2CCCC2)O[C@H]1CO	none
CC12CN3CC(C)(CN(C1)C3c1ccc([N+](=O)[O-])o1)C2 (centres undefined)	none
CCOC(=O)N(C)C[C@H]1OCc2ccccc2-c2ccccc2C(=O)N([C@H](C)CO)C[C@@H]1C	none
Cc1ccc(-c2ccc(C3[C@@H]4CN(C(=O)Nc5ccc(C(F)(F)F)cc5)C[C@H]3N4)cc2)cc1 (some centres undefined)	none
